Assay outcomes (PubChem)
IL1B secr inh – inhibitors of inflammasome signaling (IL-1 beta secretion). THP-1 LPS/ATP IL-1B secretion, AlphaLISA, 16 h; stronger effect = lower value. activity change, % at 57.5 µM. 360,000 tested, 4.7% active. AID 743279; in the data active = activity change below about -50%; inconclusive = mostly about -30% to -49%
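Secreted IL-1B measured by AlphaLISA bead assay after 16 h compound exposure of THP-1 cells; compounds (final up to 57.5 uM) added 1 h before LPS (250 ng/mL) and ATP (1.25 mM) stimulation; lower signal means less secretion.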
ATXN2 expr inh – reduces ATXN2 reporter expression in HEK-293 cells. 360,000 tested, 0.72% active. HEK-293 ATXN2-luciferase reporter, luminescence, 24 h. Potency, µM (doses to about 57 µM), usual class: inhibitors. AID 1745845; also: nearly all actives have a fitted effect of over 55% in size
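ATXN2-luciferase reporter cells (luciferase flanked by upstream and downstream ATXN2 gene portions) were treated 24 h at 37 °C with compounds at up to 57 uM. SteadyGlo luminescence gave expression; GF-AFC fluorescence gave viability.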
SW480 rereplic – DNA re-replication induction in SW480 cells. SW480 DNA re-replication, Hoechst DNA content imaging, 48 h. AID 624297. 340,000 tested, 1.8% active. Potency, µM (titrated, usually from 46.1 µM), actives largely listed as activators; also: nearly all actives have a fitted effect of over 55% in size
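Hoechst fluorescence of nuclei (405 nm excitation, 500-530 nm emission) measured by plate-scanning imager after 48 hr compound exposure at 37 C; re-replication scored as increased number of nuclei with elevated intensity.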
S2 tox – viability counter-screen for ATXN expression inhibitors; Potency, µM (highest dose often 56.7 µM), usual class: cytotoxic; 400,000 tested, 0.49% active; S2 cells (HEK-293 line with an ATXN2-luciferase reporter) viability, CellTiter-Fluor protease fluorescence, 24 h; also: nearly all actives have a fitted effect of over 40% in size
MCF10A rerep – inducers of DNA re-replication in MCF 10A breast cells. 350,000 tested, 2.9% active. AID 624296. Potency, µM (highest dose often 46.1 µM), most hits filed as activators. MCF 10A DNA re-replication, Hoechst nuclear intensity, 48 h; also: nearly all actives have a fitted effect of over 50% in size
PINK1 modulator – changes PINK1 expression. Potency, µM (doses to about 76.6 µM), most hits filed as activators. 410,000 tested, 0.2% active. PINK1 immunofluorescence, high-content cytometry, 24 h; active = well fitted activation curve with a large enough effect; inconclusive = small, poorly fitted or top-dose-only effect; cell line not stated here; also: nearly all actives have a fitted effect of over 65% in size
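Cells are seeded, rested 12 hours, then given compound at five concentrations or DMSO for 24 hours. After fixation, blocking and antibody staining, PINK1 amount and mitochondrial localization are scored; CCCP serves as control.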
Large screens that a line does not name were inactive; ! = not active in a repeat. Most compounds without a hit are left out; they make up all but 7.1% or so of the library. Unless noted, calls follow the shape of the dose curve; as a rule, active = well fitted curve in the direction sought with a large enough effect; inconclusive = small, poorly fitted or top-dose-only effect, or another doubt; inactive = no such curve, though single readings can be large; an effect the other way counts as inactive or inconclusive.

O=C(O)c1ccc(N/N=C/c2ccc(-c3ccccc3Cl)o2)cc1	SW480 rereplic 16µM, MCF10A rerep inconclusive
CCC1CN(C(=O)N2CCC(C(=O)NCCN(C)C)CC2)c2ccccc2O1 (centres undefined)	none (no result: IL1B secr inh, ATXN2 expr inh, SW480 rereplic, S2 tox, MCF10A rerep)
CCN1CCN(Cc2ccc(NC(=O)c3cc(NC(=O)C(=O)c4c[nH]c5ccccc45)cc(OC)c3)cc2C(F)(F)F)CC1	IL1B secr inh -79.6, ATXN2 expr inh 14.1µM!, SW480 rereplic inconclusive, S2 tox 15.8µM, MCF10A rerep inconclusive
Cc1cc(-n2c(C)cc(C(=O)CCl)c2C)no1	IL1B secr inh -102.3, SW480 rereplic inconclusive, S2 tox inconclusive, MCF10A rerep 3.26µM
O=C([C@@H]1C[C@@H](Sc2nc3ccccc3[nH]2)CN1Cc1c(F)cccc1F)N1CCOCC1	none (no result: IL1B secr inh, ATXN2 expr inh, SW480 rereplic, MCF10A rerep)
Cc1ccc(N=Cc2cccc(O)c2O)c(C)c1	none (no result: IL1B secr inh, ATXN2 expr inh, SW480 rereplic, S2 tox, MCF10A rerep)
Cc1ccc(OCC(=O)OC(C)CN2CCCCC2)cc1 (centres undefined)	S2 tox inconclusive, MCF10A rerep 1.03µM
O=C(O)c1ccc(C=C(c2nc3ccccc3s2)c2nc3ccccc3s2)cc1	IL1B secr inh -108.4, MCF10A rerep 18.4µM (no result: ATXN2 expr inh, S2 tox)
c1ccc(N2CCN(c3nc(-c4cccs4)nc4ccccc34)CC2)cc1	IL1B secr inh -58.3, MCF10A rerep 23.1µM
O=C1/C(=C\c2cccc(O)c2)SC(=S)N1Cc1ccccc1	MCF10A rerep inconclusive (no result: ATXN2 expr inh)
CC1(C)COC(/C=C/c2cccc([N+](=O)[O-])c2)=N1	IL1B secr inh -107.0, ATXN2 expr inh inconclusive, SW480 rereplic inconclusive, S2 tox inconclusive, MCF10A rerep 14.1µM
CC1Cc2cc(S(=O)(=O)CCC(=O)Nc3ccccc3F)ccc2N1C(=O)C1CC1 (centres undefined)	none (no result: IL1B secr inh, ATXN2 expr inh, SW480 rereplic, S2 tox, MCF10A rerep)
Cc1cc2nc(N3CCCN(Cc4cccn4-c4ncccn4)CC3)nc(C)c2cc1C	S2 tox inconclusive (no result: IL1B secr inh, ATXN2 expr inh, SW480 rereplic, MCF10A rerep)
CCCOc1ccc2ccccc2c1/C=N/n1c(C)nnc1-n1nc(C)cc1C	SW480 rereplic 21µM, S2 tox inconclusive, MCF10A rerep 10µM
COc1ccc(CNC(=O)CSc2ncc3c(n2)-c2ccc(Cl)cc2N(Cc2ccccc2)S3(=O)=O)cc1	none (no result: IL1B secr inh, SW480 rereplic, MCF10A rerep)
CCCC1=C/C(=C/c2ccc(-c3ccccc3OC)o2)C(=O)O1	SW480 rereplic 23µM, MCF10A rerep 10µM
CCCC(=O)NC(c1ccco1)c1cc(Cl)c2cccnc2c1O (centres undefined)	ATXN2 expr inh 25.1µM, SW480 rereplic inconclusive, S2 tox inconclusive, MCF10A rerep inconclusive
CCc1c(O)cc(O)c(C(=O)c2ccc(OCCN3CCOCC3)c(OC)c2)c1CC(=O)N(CCOC)CCOC	ATXN2 expr inh 1.1µM (no result: IL1B secr inh, SW480 rereplic, S2 tox, MCF10A rerep, PINK1 modulator)
O=C1N/C(=N\N=C\c2cccs2)SC1Cc1ccc(Cl)cc1 (centres undefined)	MCF10A rerep inconclusive
Cn1c(=O)c(=O)n(C)c2cc([N+](=O)[O-])c([N+](=O)[O-])cc21	IL1B secr inh -101, MCF10A rerep inconclusive
COc1ccc(/C=C/c2nc(C#N)c(N3CCC(C(N)=O)CC3)o2)cc1OC	none (no result: IL1B secr inh, ATXN2 expr inh, SW480 rereplic, S2 tox, MCF10A rerep)
Cc1ccn2cc(-c3cccc(S(=O)(=O)N4CCCC4)c3)nc2c1	IL1B secr inh -61, S2 tox inconclusive
O=C(O)/C=C\C(=O)Nc1ccccc1C#Cc1ccccc1	IL1B secr inh -62
CCOc1ccc(CN2CCC(C(=O)Nc3cccc(-c4ccn[nH]4)c3)CC2)cc1Cl	IL1B secr inh -76.4, ATXN2 expr inh inconclusive, SW480 rereplic inconclusive, S2 tox inconclusive, MCF10A rerep inconclusive
O=C(CC1Sc2ccccc2NC1=O)Nc1cccc(C(F)(F)F)c1 (centres undefined)	none (no result: IL1B secr inh, SW480 rereplic, MCF10A rerep)
Cc1cc(C(=O)N/N=C2\CC(=O)CC(C)(C)C2)c(C)n1-c1ccccc1	MCF10A rerep 21µM
Cc1ccc(/C=C2\SC(=S)N(Cc3ccccc3)C2=O)o1	PINK1 modulator inconclusive
c1ccc(-c2nccc3ccccc23)cc1	S2 tox inconclusive
COC(=O)CSc1cnc2ccccc2n1	none
Nc1ccn([C@@H]2O[C@H](CNCc3ccc(Oc4cc(-n5cccn5)ncn4)cc3)[C@@H](O)[C@H]2O)c(=O)n1	none (no result: SW480 rereplic, MCF10A rerep)
NC(=O)N[C@@H](CCC(=O)O)C(=O)O	none (no result: IL1B secr inh, SW480 rereplic, MCF10A rerep, PINK1 modulator)
COCCNc1c(-c2ccc(OC)c(OC)c2)nc2ccc(Cl)cn12	IL1B secr inh inconclusive, MCF10A rerep inconclusive
COc1ccc(OCC(=O)N(Cc2cccc(OC)c2)C2CCS(=O)(=O)C2)cc1 (centres undefined)	none (no result: IL1B secr inh, ATXN2 expr inh, SW480 rereplic, S2 tox, MCF10A rerep)
O=C1NC(c2cccc3ccccc23)Nc2ccc(Cl)cc21 (centres undefined)	ATXN2 expr inh inconclusive, SW480 rereplic 0.731µM, S2 tox inconclusive, MCF10A rerep inconclusive
CCOC(=O)c1sc2nc(C(C)C)c3c(c2c1N)CCC3	SW480 rereplic 18µM, MCF10A rerep 3.7µM, PINK1 modulator inconclusive
C=CCN1C(=O)/C(=C\C=C2\N(C)c3ccccc3C2(C)C)SC1=S	S2 tox inconclusive
CCc1ccc(NC(=S)NC(=O)c2c(-c3ccccc3Cl)noc2C)cc1	IL1B secr inh -51
COC(=O)c1ccc2c(c1)C(NC(C)=O)CCc1cc(OC)c(OC)c(OC)c1-2 (centres undefined)	IL1B secr inh -73, SW480 rereplic 0.092µM, S2 tox inconclusive, MCF10A rerep 0.12µM
CCOc1ccccc1N1CCN(C(=O)c2cc3ccccc3cc2OC)CC1	SW480 rereplic 15µM, S2 tox inconclusive, MCF10A rerep 2.1µM
CN(C)CCSc1nc(-c2ccccc2)nc2c1CCC2	none (no result: ATXN2 expr inh)
CC(=O)N1N=C(c2cccc(NS(=O)(=O)c3ccc(C)cc3)c2)CC1c1ccco1 (centres undefined)	SW480 rereplic 16.4µM, MCF10A rerep inconclusive
COc1ccc2cc(CNC3CCS(=O)(=O)C3)c(-c3ccc(OC)c(OC)c3)nc2c1 (centres undefined)	S2 tox inconclusive (no result: IL1B secr inh, ATXN2 expr inh, SW480 rereplic, MCF10A rerep)
Cc1cccc(C)c1NC(=O)Cn1c(=O)n(Cc2ccco2)c(=O)c2ccc(C(=O)NC3CCCC3)cc21	none (no result: IL1B secr inh, SW480 rereplic, MCF10A rerep)
CN1CCN(c2nc(-c3cccs3)nc3ccccc23)CC1	IL1B secr inh -59.0, SW480 rereplic inconclusive, S2 tox inconclusive, MCF10A rerep inconclusive (no result: ATXN2 expr inh)
O=Nc1c(O)[nH]c2ccc(Cl)cc12	IL1B secr inh -71.6
CN(C)S(=O)(=O)c1ccc(C(=O)NNc2nc(-c3ccccc3)c3cc(Br)ccc3n2)cc1	IL1B secr inh -60
Cc1ccc(C(=O)OCC(=O)NCCc2ccccc2)cc1C	none (no result: ATXN2 expr inh, S2 tox)
CSc1nc(N2CCN(Cc3ccc4c(c3)OCO4)CC2)c2ccccc2n1	MCF10A rerep inconclusive (no result: ATXN2 expr inh)
C/C(=N/NC(=O)c1ccncc1)c1cc2ccc(O)cc2oc1=O	MCF10A rerep inconclusive (no result: S2 tox)
C[C@@H]1CN([C@H](C)CO)S(=O)(=O)c2ccc(Br)cc2O[C@@H]1CN(C)C(=O)Nc1ccc(C(F)(F)F)cc1	IL1B secr inh -70, ATXN2 expr inh inconclusive, S2 tox 22µM, PINK1 modulator inconclusive (no result: SW480 rereplic, MCF10A rerep)
